Experimental data from PubChem BioAssay (NCI).
This is part of a sample that, as a whole, favours compounds with a hit. Of some 83,000 tested, about 20% had one in any assay.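 In brief: 96-well plates, 48 h treatment, single concentration, percent growth endpoint.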 A number with no mark means an inactive call. The source made the active and inactive calls. Rule for the calls: active = growth percent below 10; inactive = the rest.

What was measured:
Test in all cases: NCI-60 one-dose screen, 48 h (100 = growth as untreated, 0 = no growth, -100 = all killed)
Conditions in all cases: 10 µM unless noted
SR leukemia = test system: SR leukemia
RPMI-8226 leukemia = test system: RPMI-8226 leukemia
OVCAR-8 ovarian = test system: OVCAR-8 ovarian
OVCAR-5 ovarian = test system: OVCAR-5 ovarian
OVCAR-4 ovarian = test system: OVCAR-4 ovarian
SK-OV-3 ovarian = test system: SK-OV-3 ovarian
IGROV1 ovarian = test system: IGROV1 ovarian
OVCAR-3 ovarian = test system: OVCAR-3 ovarian
HS 578T breast = test system: HS 578T breast
NCI/ADR-RES ovarian = test system: NCI/ADR-RES ovarian

| SMILES | growth (SR leukemia) | growth (RPMI-8226 leukemia) | growth (OVCAR-8 ovarian) | growth (OVCAR-5 ovarian) | growth (OVCAR-4 ovarian) | growth (SK-OV-3 ovarian) | growth (IGROV1 ovarian) | growth (OVCAR-3 ovarian) | growth (HS 578T breast) | growth (NCI/ADR-RES ovarian) |
| --- | --- | --- | --- | --- | --- | --- | --- | --- | --- | --- |
| Nc1nc(Nc2ccccc2SSc2ccccc2Nc2nc(N)nc(-c3ccc(I)cc3)n2)nc(-c2ccc(I)cc2)n1 | 13.9% | 61.4% | 60.2% | 84.9% | 107% | 116% | 50.3% | 94.1% | 89.1% | 49.6% |
| CCN(CC)c1ccc(N=C2C=CC(=O)C=C2NC(C)=O)cc1 | 110% | 89.8% | 94% | 108% | 104% | 86.9% | 96.7% | 74.2% | 104% | 105% |
| O=C(CC(C(=O)c1ccccc1)N1CCN(Cc2ccccc2)CC1)c1ccccc1 (stereo not given) | 57.2% | 28.7% | 90.7% | 86.3% | 86.5% | 112% | 119% | 58.8% | 92.5% | 97.1% |
| Cc1ccc(C(=O)Cc2ccccc2)c(O)c1 | 83% | 115% | 104% | 99.1% | 107% | 127% | 107% | 110% | 107% | 108% |
| CC1CN(C2CCCCC2)C(=O)NC1=O (stereo not given) | 80.3% | 111% | 104% | 105% | 116% | 107% | 110% | 111% | 110% | 119% |
| CCCCCCCCCCOC(C)=O | 98.6% | 99.1% | 101% | 101% | 103% | 110% | 96.2% | 110% | 101% | 111% |
| CC[C@H]1CN2CCc3cc(OC)c(OC)cc3C2C[C@@H]1CC1NCCc2cc(OC)c(OC)cc21 (stereo not given in full) | -9.39% (active) | -41% (active) | -20.6% (active) | -12% (active) | -9.56% (active) | -1.2% (active) | -22.9% (active) | -30.9% (active) | -12% (active) | -9.95% (active) |
| COc1ccc2c(c1)sc1nc(-c3ccc(Br)cc3)cn12 | 120% | 112% | 102% | 101% | 100% | 117% | -23.9% (active) | 122% | 125% | 92.4% |
| C[C@@H]1CN(c2nc3c(cc2F)c(=O)c(C(=O)O)cn3C(C)(C)C)C[C@H](C)N1 | 115% | 114% | 94.8% | 109% | 104% | 105% | 121% | 104% | 67.2% | 80.6% |
| CCCCCc1c(C)[nH]c(/C=C2\N=C(c3ccc[nH]3)C=C2Oc2ccc(Cl)cc2)c1C | -9.44% [100 µM] (active) | -32.8% [100 µM] (active) | -21.5% [100 µM] (active) | -3.17% [100 µM] (active) | 12.6% [100 µM] | 1.44% [100 µM] (active) | 13.3% [100 µM] | -96.2% [100 µM] (active) | 3.26% [100 µM] (active) | 5.31% [100 µM] (active) |
| C#C[C@]1(O)CCC2C3CCc4cc(O)ccc4C3CC[C@@]21C (stereo not given in full) | 8.3% (active) | 28.4% | 47.5% | 78.1% | 66.8% | 43% | 55.2% | 16.1% | 4.63% (active) | 13.5% |
| COc1ccc(CCN2C(=O)CCC3=C2CCCC3=O)cc1OC | 101% | 98.1% | 102% | 104% | 102% | 100% | 108% | 120% | 94.6% | 98.2% |
| COc1cnc2c(c1)C(=O)c1c-2n(CCCNC2=NCCS2)c(=O)c2cc(F)ccc12 | -8.78% (active) | -14.3% (active) | 31.3% | 53.2% | 63.1% | 11.1% | 38% | 32.6% | 65.5% | 34.6% |
| C/C(=C\CCc1ccoc1)CC/C=C(\C)CCCNc1ccc(F)cc1 | 83.4% | 53.8% | 101% | 93.5% | 75.2% | 101% | 91.7% | 99.9% | 109% | 98.1% |
| OC(c1cc(-c2cccc(Cl)c2)nc2ccccc12)C1CCCCN1 (stereo not given) | -33.8% (active) | -26.8% (active) | -52.6% (active) | 2.42% (active) | -7.1% (active) | 48.3% | -61.7% (active) | -13.1% (active) | 34.9% | -29.4% (active) |
| COc1ccc(OC)c2c1CCC1(C2)NC(=O)NC1=O (stereo not given) | 102% | 102% | 97.8% | 101% | 101% | 102% | 110% | 126% | 85.6% | 102% |
| O=CNc1ccc2c(c1)Cc1cc([N+](=O)[O-])ccc1-2 | 31.6% | 35.6% | 41.3% | 36.2% | 74.5% | 12.8% | 30.7% | 16.1% | 40.1% | 3.1% (active) |
| O=C(NC1CCCCC1)c1ccc(Nc2ncnc3c2cnn3-c2ccccc2)cc1 | 67.5% | 89.5% | 21.6% | 80.3% | 30.3% | 54% | 71.1% | 87.4% | 0.218% (active) | 74.2% |
| Cc1ccc2nc(SCC(=O)Nc3ccc(-c4nc5ccccc5s4)c(Cl)c3)[nH]c2c1 | 97.2% | 109% | 110% | 108% | 112% | 105% | 100% | 111% | 110% | 107% |
| Cc1ccccc1NC(=O)N/C(N)=N/c1nc2ccccc2s1 | 8.11% (active) | 16.3% | 19.7% | 35.5% | 65% | 65% | 14.7% | 1.83% (active) | 42.1% | 8.91% (active) |
| Cc1csc(C#Cc2cncc(O)c2)n1 | 110% | 98.5% | 102% | 90.9% | 125% | 108% | -14% (active) | 111% | 132% | 113% |
| COc1cnc2c(c1)C(=O)c1c-2n(CCCNC(C)C)c(=O)c2cc(F)ccc12 | -13.4% (active) | -28.1% (active) | -14.2% (active) | -26.5% (active) | -0.201% (active) | -33.3% (active) | -5.18% (active) | -30.2% (active) | 16% | -16.1% (active) |
| COc1cc(NC(=O)NCc2ccco2)ccc1-c1ccc(NC(=O)NCc2ccco2)cc1OC | 55.6% | 65.2% | 36.7% | 96.5% | 60.9% | 69.9% | 72.9% | 74% | 59.4% | 91.2% |
| CCOc1cc(/C=C/C(=O)CC(=O)/C=C/c2ccc(OC(=O)CNCCN(CC)CC)c(OCC)c2)ccc1OC(=O)CNCCN(CC)CC | -42.1% (active) | -52.9% (active) | 4.23% (active) | -34.5% (active) | 18.1% | 32.6% | -67.7% (active) | 0.276% (active) | 1.48% (active) | 16.3% |
| CC1CN(/N=C/c2ccc([N+](=O)[O-])o2)C(=N)O1 (stereo not given) | 107% | 97.4% | 96.6% | 106% | 101% | 118% | 98.3% | 105% | 105% | 101% |
| COc1ccc(-c2nnc3c4[nH]cnc4ncn23)c(OC)c1 | 15.5% | 9.32% (active) | 18.4% | 17% | 36.8% | 11.4% | 45.8% | 13.4% | 54.4% | 17.6% |
